Test results taken from PubChem BioAssay AID651636 (Sanford-Burnham Center for Chemical Genomics, 2012).
About 3,000 (0.83%) of roughly 360,000 compounds were called active. What follows is part of a selection rich in actives, with near analogues and random picks from the rest. Unmarked numbers belong to inactive results. No stated cut-off is given here; in the data, active means inhibition above about 38%; inactive means the rest.

target: G-protein coupled receptor 183 (Homo sapiens) (UniProt P32249); experiment: blockers of oxysterol-driven EBI2 arrestin signaling – cell-based, luminescence, 7a,25-OHC stimulation, uHTS, primary screen (AID 651636); conditions: EBI2 beta-arrestin recruitment, 7a,25-OHC stimulated, at 5 µM, hits give high values;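 further: enzyme fragment complementation signal reports receptor beta-arrestin coupling in cells; 0% = agonist plus DMSO wells and 100% = wells without agonist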
Sequence (P32249 whole entry, looked up, the tested form may be a part): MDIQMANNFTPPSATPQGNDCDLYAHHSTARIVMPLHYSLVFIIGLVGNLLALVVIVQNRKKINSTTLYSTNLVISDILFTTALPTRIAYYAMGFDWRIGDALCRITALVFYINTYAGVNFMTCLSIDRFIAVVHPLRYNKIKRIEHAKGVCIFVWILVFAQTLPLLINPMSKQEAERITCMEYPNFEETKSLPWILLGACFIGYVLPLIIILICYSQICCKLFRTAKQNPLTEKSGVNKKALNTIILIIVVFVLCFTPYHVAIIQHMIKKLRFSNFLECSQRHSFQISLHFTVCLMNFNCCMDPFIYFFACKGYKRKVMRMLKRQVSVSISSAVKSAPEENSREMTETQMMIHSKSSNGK

SMILES | inhibition
Cc1ccccc1C(CC(=O)c1cccs1)C(C#N)C#N (stereo not drawn) | -15.3%
O=C(CN1C(=O)NC2(CCCCC2)C1=O)N1CCN(C(=O)c2cccs2)CC1 | -15.2%
CCOP(=O)(OCC)C(Cc1ccccc1)N=C(c1ccccc1)c1ccccc1 (stereo not drawn) | 23.7%
CC(C)N(Cc1ccccc1)C(=S)Nc1ccc(OC(F)F)cc1 | 53.9% (active)
CSCCC(C(=O)NC1=NCCS1)N1C(=O)c2ccccc2C1=O (stereo not drawn) | 1.85%
Cn1nnnc1SCC(=O)N1CCN(C(c2ccccc2)c2ccccc2)CC1 | 36.1%
O=C(Cc1ccccn1)c1ccc(O)cc1O | 9.45%
Cc1cs/c(=N\N=C\c2ccc(O)cc2)n1Cc1ccco1 | 50.6% (active)
O=C(NNC(=O)c1ccc2ccccc2c1)c1ccc(Cl)cc1 | 60.9% (active)
CCOC(=O)[C@]12CCCC=C1N(CCC1=CCCCC1)C(=O)[C@H](CC(=O)N1CCN(C(=O)c3ccco3)CC1)C2 | -0.759%
CC1CN(C2CCN(C(=O)COc3ccccc3)CC2)CC(C)O1 (stereo not drawn) | -0.0245%
Cc1c(Br)c([N+](=O)[O-])nn1CC(=O)N1CCN(Cc2ccccc2)CC1 | -9.97%
COc1ccc(C)cc1NC(=O)CSc1nnc(CC(=O)Nc2ccccc2F)n1C | 6.35%
CCc1nccn1S(=O)(=O)c1cccc([N+](=O)[O-])c1 | 2.08%
Cc1ccc(OCC(O)CN2CCN(CC(O)COc3ccc(C)cc3Cl)CC2)c(Cl)c1 (stereo not drawn) | 4.54%
NS(=O)(=O)c1ccccc1NC(=O)c1c(O)c2ccccc2[nH]c1=O | 2.5%
CCNC(=S)N1CCN(S(=O)(=O)c2ccc(Cl)s2)CC1 | -5.4%
CCCCC/C=C/C1=CC(=O)C[C@H](c2ccc(Cl)cc2)C1 | 4.95%
O=C(CN1CCN(c2ccc(Cl)cc2)CC1)c1ccccc1 | 2.55%
CCOc1ccc(S(=O)(=O)Nc2ccncc2)c(C)c1C | -5.77%
CCN(CC)S(=O)(=O)c1cccc(C(=O)NCC(=O)OCC(=O)NCc2ccccc2)c1 | -10.4%
CC(=O)/C(=N\Nc1ccc(Cl)cc1Cl)Sc1cccc2cccnc12 | 63.7% (active)
COc1ccc(S(=O)(=O)N(C)C[C@H]2Oc3c(NC(=O)Nc4ccc5c(c4)OCO5)cccc3C(=O)N([C@H](C)CO)C[C@@H]2C)cc1 | 5.07%
CCNC(=O)NC(=O)C(C)OC(=O)c1cc(S(=O)(=O)N2CCCCCC2)ccc1OC (stereo not drawn) | -0.223%
CCc1ccccc1NC(=O)NCCN1CCCCC1 | 4.39%

SMILES | inhibition
CN1CCN(C(=O)c2ccc(-c3cc4nc(NCc5cccnc5)n(C)c(=O)c4s3)cc2)CC1 | -2.23%
COC(=O)C1CCN(C(=O)NC2CC(=O)N(c3ccc4c(c3)OCCO4)C2)CC1 (stereo not drawn) | 8.78%
C=C1CCN([C@@H](Cc2ccccc2)C(=O)N2CCOCC2)S(=O)(=O)c2ccccc21 | 5.72%
O=S(=O)(c1ccc(Sc2nnc3ccccn23)nc1)N1CCOCC1 | -9.4%
O=C(Nc1ccc2c(c1)CCC2)c1cccc(S(=O)(=O)N2CCN(c3ccc(F)cc3)CC2)c1 | -5.81%
Cc1cccc(CS(=O)(=O)c2ncc(Cl)c(C(=O)Nc3ccc(F)cc3)n2)c1 | 30.8%
CC1(Cc2cccc(C#N)c2)C(=O)Nc2ccc(-c3cccc(C(F)(F)F)c3)cc21 (stereo not drawn) | 17.2%
COc1ccc(OC)c(C(=O)c2coc3ccc(OC)cc23)c1 | 5.5%
COc1ccc(C2Nc3ccccc3C(=O)N2c2ccc(Cl)cc2)cc1Cn1cc([N+](=O)[O-])cn1 (stereo not drawn) | 4.76%
Cc1cc(OCCOc2cccc3cccnc23)c(C)cc1Cl | 46.6% (active)
O=C(c1ccc(OC2CCN(C(=O)c3cccnc3)CC2)cc1)N1CCCCCC1 | -4.37%
CCc1ccccc1NC(=O)c1ccc2c(c1)CCN2S(C)(=O)=O | -1.7%
Cc1nc(-c2ccc(Cl)cc2)sc1C(=O)CBr | 10.7%
COc1ccc(-c2cc(NC=O)c3ncc(-c4cccc(C(=O)N(C)C)c4)n3c2)c(OC)c1 | 52% (active)
Cc1ccc(-n2ncc3c2ncn2nc(-c4ccco4)nc32)c(C)c1 | -1.3%
CCOc1nc(-c2ccc(OC)cc2)ccc1-c1noc(-c2cc(OC)c(OC)c(OC)c2)n1 | 49.3% (active)
Cc1cnc(CN(C)C(=O)CC2C(=O)NCCN2Cc2cccc(F)c2F)[nH]1 (stereo not drawn) | -7.04%
O=C(NCCNc1ccc([N+](=O)[O-])cc1)c1cccc2c(Br)cccc12 | 44.2% (active)
CCCS(=O)(=O)NC(=O)C1(C)CCCN(C(=O)c2cc(C)on2)C1 (stereo not drawn) | -3.5%
Cc1cccc(C)c1-n1nnnc1C(CCc1ccccc1)N1CCN(C/C=C/c2ccccc2)CC1 (stereo not drawn) | 39.8% (active)
CN1CCN(c2cc(=O)n(-c3ccc(Cl)cc3)c(=O)[nH]2)CC1 | -7.79%
CCC(C(=O)NC1CCCCC1)N(C(=O)c1snc(C(N)=O)c1N)c1ccc(OC)cc1OC (stereo not drawn) | 8.28%
COC1=CC(=O)OC(C)(c2ccccc2)C1 (stereo not drawn) | -4.31%
COc1ccc(OC)c(Cc2cnc3nc(N)nc(N)c3c2C)c1 | -1.26%
CCCCC(=O)N(C)c1c(CC)nc2c(OCc3ccc(S(C)(=O)=O)cc3)cccn12 | -7.39%

SMILES | inhibition
Cc1nc(-c2ccccc2)sc1C(=O)/C=C/c1ccccc1 | 55.4% (active)
CCOC(=O)N1CCN(C(=O)C[C@@H]2C[C@@]3(C(=O)OC)CC(C)(C)CC=C3N(Cc3ccco3)C2=O)CC1 | 3.44%
Cc1cc(C)cc(Oc2nc3c(C)cccn3c(=O)c2/C=C(\C#N)C(=O)NC2CCS(=O)(=O)C2)c1 (stereo not drawn) | 50.3% (active)
CCCc1cc(=O)[nH]c(SCC(=O)N2CCN(S(=O)(=O)c3ccc(C)cc3C)CC2)n1 | -2.8%
CC(=O)c1ccc(S(=O)(=O)N2CCN(c3nc4c(C)c(C)ccc4cc3C#N)CC2)cc1 | 15.8%
COC(=O)c1ccc(CN(c2ccccc2OC)S(=O)(=O)c2cccs2)o1 | 7.2%
CCS(=O)(=O)N1CCN(C(=O)c2cccs2)CC1 | -10.3%
O=S1(=O)CC(N2CCN(CCO)CC2)CN1Cc1cn(Cc2cccc(Cl)c2)nn1 (stereo not drawn) | -6.79%
Cc1ccc(S(=O)(=O)N2CCN(CC(=O)N/N=C/c3ccc(Br)s3)CC2)cc1 | 66.9% (active)
Cc1ccc(C)c(NC(=O)CN(C)C(=O)COc2ccc3ccccc3c2)c1 | 27.2%
CCOc1cccc(OCCCOc2cccc3cccnc23)c1 | 4.1%
O=C(NCCN1CCOC1=O)C1CCC(=O)N(CCc2ccc(Cl)cc2)C1 (stereo not drawn) | 5.95%
O=C(NCc1ccc(Cl)cc1)C1CCN(S(=O)(=O)c2cccs2)CC1 | 53% (active)
Cc1cccc(N2CCN(C(=O)c3cc4c(=O)[nH]c5ccccc5c4n3C)CC2)c1C | 88.2% (active)
Cc1ccc(NC(=O)C2CCC(C(C)(C)C)CC2)cc1S(=O)(=O)N1CCOCC1 (stereo not drawn) | -1.74%
O=C(CN1CCOCC1)Nc1c2c(nc3c1CCC3)CCC2 | 7.47%
Cc1ccccc1N1CCN(C(=O)c2cccnc2)CC1 | -10.5%
O=S(=O)(NCCOc1cccc2cccnc12)c1ccc(F)cc1 | 0.785%
CCc1nc2ccc(C(=O)Nc3cc(-c4ccccc4)ccc3OC)cn2c1N(CC)CC(=O)N(C)C | 17%
O=C(CCCOc1ccccc1)NNC(=O)c1ccc(Cl)cc1 | 17.9%
O=C(Nc1ncc2c(n1)-c1ccccc1OC2)c1ccc(Cl)cc1 | 9.5%
O=C(c1cc(=O)c2ccccc2o1)N1CCN(c2ccccc2)CC1 | 48.1% (active)
CC(=O)NC(Cc1ccccc1)C(=O)NC1CCN(c2ncccc2[N+](=O)[O-])CC1 (stereo not drawn) | 5.83%
CC1(Cc2ccccc2C#N)C(=O)Nc2ccc(-c3ccc4[nH]ccc4c3)cc21 (stereo not drawn) | 47.3% (active)
CCC1([N+](=O)[O-])COC(c2ccc(C(C)C)cc2)OC1 (stereo not drawn) | -3.46%

SMILES | inhibition
COc1cccc(CNC(=O)C2CCN(S(=O)(=O)c3cccc4cccnc34)CC2)c1 | -6.22%
COc1ccccc1N1CCN(C(=O)c2cc(=O)c3cc(C)ccc3o2)CC1 | 93.3% (active)
CC1CC(C)CN(CCCNC(=O)Cn2ncc3c([nH]c4ccccc43)c2=O)C1 (stereo not drawn) | 5.19%
CCC(=O)Nc1ccccc1C(=O)N1CCN(Cc2ccccc2)CC1 | -10.6%
O=C(Nc1ccc(S(=O)(=O)N2CCCCC2)cc1)C1CCN(C(=O)c2ccc(F)cc2)CC1 | 17%
Cc1[nH]c(=O)c(C(=O)/C=C/c2ccccc2)c2c1CCCC2 | -9.45%
O=S(=O)(c1cccc(C(F)(F)F)c1)N1CCN(c2cnccn2)CC1 | -1.02%
Cc1ccc(-n2ncc3c(=O)n(-c4ccc(C)c(C)c4)c(-c4ccco4)nc32)cc1 | 51.2% (active)
COc1ccc(N2CCN(C(=O)c3cccs3)CC2)cc1 | -0.686%
C=CC[C@H](CC(=O)N(CCO)Cc1ccccc1)C(=O)N[C@@H](COC(=O)[C@@H](CC=C)Cc1ccc(F)cc1)Cc1ccccc1 | 27%
CC[n+]1c(C)n(-c2ccccc2)c2ccc(NC(C)=O)cc21 | 3.98%
O=C(NNC(=O)c1cnccc1C(F)(F)F)c1ccc(Cl)cc1 | -6.52%
COc1ccc(N(CC(=O)Nc2cc(OC)ccc2OC)S(=O)(=O)c2c(C)noc2C)cc1 | 65.5% (active)
COc1ccc(NC(=O)CCNS(=O)(=O)c2ccc3c(c2)c(=O)n(C)c(=O)n3C)cc1OC | -1.47%
CN(CC(=O)NC1CCN(Cc2ccccc2)CC1)S(=O)(=O)c1ccc(Cl)s1 | 1.99%
COc1ccc2cc(C3=CC(=O)C[C@H](c4ccc5c(c4)OCO5)C3)ccc2c1 | 71.7% (active)
CC(C)[C@H](NC(=O)c1ccc(F)cc1)C(=O)OCC(=O)NC(=O)c1cccn1C | -1.33%
CN(C)C(=O)c1cccc(-c2cnc3c(NC=O)cc(-c4ccc(F)cc4)cn23)c1 | 8.37%
COCCCNc1ccn2nc(-c3ccc(CC(C)C)cc3)cc2n1 | 36.9%
CCOc1ccc(N(CC(=O)OC)S(=O)(=O)c2c(C)noc2C)cc1 | 1.12%
COC(=O)N/N=C/c1c[n+]([O-])c2ccccc2[n+]1[O-] | -1.98%
COc1ccc2c(c1)c1nc3n(c(=O)c1n2CC(=O)Nc1ccccc1)CCS3 | 8.84%
O=c1[nH]c(CN2CCN(S(=O)(=O)c3ccc4c(c3)OCCO4)CC2)nc2sc3c(c12)CCCC3 | 38.3% (active)
